Experimental data from PubChem BioAssay (EPA / NIEHS).
Calls of active or inactive are those of the source. The calls were made as follows: active = hit-call score of the fitted dose curve at least 0.9, where 1 is the maximum; inactive = score below 0.9.

What was measured:
[1] = target: Bile acid receptor (Homo sapiens) (UniProt Q96RI1); assay: ATG_IR1_CIS: Attagene CIS-FACTORIAL HepG2 Assay for human Nuclear Receptor Subfamily 1 Group H Member 4 (NR1H4), IR1 submotif (AID 2282946); settings: IR1 reporter transcription, actives raise or lower the signal
Procedure, shortened: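 HepG2 cells transiently transfected with multiplexed cis-element reporter units read endogenous transcription factor activity. After 24 h compound exposure, reporter mRNA was quantified by RT-PCR, fluorescent labelling, HpaI digestion and capillary electrophoresis; bidirectional fitting versus DMSO baseline.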

[2] = ATG_GRE_CIS: Attagene CIS-FACTORIAL HepG2 Assay for human Glucocorticoid Response Elements (GRE) (AID 2282947); settings: HepG2 GRE cis-reporter, Attagene multiplex mRNA; actives raise or lower the signal
Procedure, shortened: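 Multiplexed cis-reporter mRNA induction, HepG2, 24 h post-dose. RT-PCR, FAM-labelled, HpaI-digested amplicons by CE. Bidirectional fit vs DMSO.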

[3] = ATG_ISRE_CIS: Attagene CIS-FACTORIAL HepG2 Assay for human Interferon Regulatory Factor 1 (IRF1) binding to an Interferon-Stimulated Response Element (ISRE) (AID 2282948); settings: HepG2 ISRE cis-reporter (Attagene), mRNA transcription readout; actives raise or lower the signal
Procedure, shortened: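 Multiplexed mRNA reporter readout in human liver HepG2 cells: cis-element-driven reporters transfected, compound added for 24 h, transcripts amplified, fluorescently labelled and sized by capillary electrophoresis; curve fitting bidirectional against DMSO.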

[4] = ATG_M_32_CIS: Attagene CIS-FACTORIAL HepG2 Assay for M32 Transcription Factor (Internal Marker) (AID 2282949); settings: HepG2 Attagene cis-factorial M32 reporter, mRNA; actives raise or lower the signal;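 also: background control marker of the multiplexed CIS panel rather than a real target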
Procedure, shortened: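 Transient MRTU transfection of HepG2; 24 h compound treatment; TriZol RNA, oligo(dT) RT, reporter PCR, 6-FAM primer extension, HpaI cut, CE. Gain/loss of signal vs DMSO.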

[5] = ATG_M_06_CIS: Attagene CIS-FACTORIAL HepG2 Assay for M06 Transcription Factor (Internal Marker) (AID 2282950); settings: HepG2 Attagene CIS-FACTORIAL M06 internal marker reporter; actives raise or lower the signal
Procedure, shortened: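 Steps: transfect HepG2 with multiplexed cis-element reporter constructs; dose chemical 24 h; extract RNA with DNase treatment; reverse-transcribe, PCR-amplify, 6-FAM label, HpaI digest; separate fragments by capillary electrophoresis. Activity fitted both directions versus DMSO.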

[6] = target: Hypoxia-inducible factor 1-alpha (Homo sapiens) (UniProt Q16665); assay: ATG_HIF1a_CIS: Attagene CIS-FACTORIAL HepG2 Assay for human Hypoxia Inducible Factor 1 (HIF1A) (AID 2282951); settings: HepG2 Attagene cis-factorial HIF1a reporter transcription; actives raise or lower the signal
Procedure, shortened: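 Measures endogenous transcription-factor activity through cis-regulated reporter mRNA in HepG2. Cells dosed 24 h; transcripts quantified by RT-PCR with 6-FAM-labelled products separated by capillary electrophoresis; DMSO serves as negative control.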

[7] = target: Hepatocyte nuclear factor 6 (Homo sapiens) (UniProt Q9UBC0); assay: ATG_HNF6_CIS: Attagene CIS-FACTORIAL HepG2 Assay for human Hepatocyte Nuclear Factor 6 (HNF6) (AID 2282952); settings: HepG2 Attagene cis-factorial HNF6 reporter transcription; actives raise or lower the signal
Procedure, shortened: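 Readout: fluorescent reporter-transcript fragments resolved by capillary electrophoresis after RT-PCR, reflecting endogenous factor activity in transfected HepG2. Exposure 24 h. Gain or loss of signal fitted bidirectionally against DMSO.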

[8] = target: Heat shock factor protein 1 (Homo sapiens) (UniProt Q00613); assay: ATG_HSE_CIS: Attagene CIS-FACTORIAL HepG2 Assay for human Heat Shock Transcription Factor 1 (HSE) (AID 2282953); settings: HepG2 HSE cis-reporter, Attagene RNA transcription; actives raise or lower the signal
Procedure, shortened: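 Cells were transfected with cis-element-driven reporter constructs, dosed for 24 h, then total RNA was reverse-transcribed and reporter cDNA amplified, FAM-labelled and digested with HpaI. Fragments were resolved by capillary electrophoresis; gain or loss was fitted against DMSO.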

[9] = ATG_MRE_CIS: Attagene CIS-FACTORIAL HepG2 Assay for human Metal Responsive Element (MRE) (AID 2282954); settings: HepG2 MRE cis-reporter transcription, Attagene multiplex; actives raise or lower the signal
Procedure, shortened: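 Multiplexed cis-reporter assay in human HepG2 liver cells, 24 h incubation with test chemical. Reporter transcripts measured by RT-PCR and capillary electrophoresis; values from bidirectional curve fitting versus DMSO.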

[10] = ATG_PBREM_CIS: Attagene CIS-FACTORIAL HepG2 Assay for human Phenobarbital-responsive Enhancer Module (PBREM) (AID 2282955); settings: HepG2 PBREM cis-reporter, Attagene multiplexed transcription; actives raise or lower the signal
Procedure, shortened: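 Fluorescence of labelled reporter cDNA fragments, resolved by capillary electrophoresis, gives mRNA induction in transfected HepG2 cells treated for 24 h; DMSO serves as negative control and baseline.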

Sequence of Hepatocyte nuclear factor 6 (Homo sapiens) (Q9UBC0 whole entry, looked up, the tested form may be a part): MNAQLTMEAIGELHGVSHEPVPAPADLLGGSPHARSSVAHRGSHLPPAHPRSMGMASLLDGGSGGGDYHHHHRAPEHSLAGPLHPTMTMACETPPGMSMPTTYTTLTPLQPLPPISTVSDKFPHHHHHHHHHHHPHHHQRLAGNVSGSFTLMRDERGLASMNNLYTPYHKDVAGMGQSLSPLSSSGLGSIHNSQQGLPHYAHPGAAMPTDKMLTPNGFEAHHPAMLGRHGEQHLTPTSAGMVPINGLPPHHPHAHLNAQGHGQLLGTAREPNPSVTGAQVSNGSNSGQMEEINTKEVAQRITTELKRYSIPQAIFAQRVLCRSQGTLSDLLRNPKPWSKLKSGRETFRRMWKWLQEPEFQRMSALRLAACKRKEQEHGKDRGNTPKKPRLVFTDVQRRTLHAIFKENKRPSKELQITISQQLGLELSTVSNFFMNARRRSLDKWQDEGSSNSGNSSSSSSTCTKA
Sequence of Hypoxia-inducible factor 1-alpha (Homo sapiens) (Q16665 whole entry, looked up): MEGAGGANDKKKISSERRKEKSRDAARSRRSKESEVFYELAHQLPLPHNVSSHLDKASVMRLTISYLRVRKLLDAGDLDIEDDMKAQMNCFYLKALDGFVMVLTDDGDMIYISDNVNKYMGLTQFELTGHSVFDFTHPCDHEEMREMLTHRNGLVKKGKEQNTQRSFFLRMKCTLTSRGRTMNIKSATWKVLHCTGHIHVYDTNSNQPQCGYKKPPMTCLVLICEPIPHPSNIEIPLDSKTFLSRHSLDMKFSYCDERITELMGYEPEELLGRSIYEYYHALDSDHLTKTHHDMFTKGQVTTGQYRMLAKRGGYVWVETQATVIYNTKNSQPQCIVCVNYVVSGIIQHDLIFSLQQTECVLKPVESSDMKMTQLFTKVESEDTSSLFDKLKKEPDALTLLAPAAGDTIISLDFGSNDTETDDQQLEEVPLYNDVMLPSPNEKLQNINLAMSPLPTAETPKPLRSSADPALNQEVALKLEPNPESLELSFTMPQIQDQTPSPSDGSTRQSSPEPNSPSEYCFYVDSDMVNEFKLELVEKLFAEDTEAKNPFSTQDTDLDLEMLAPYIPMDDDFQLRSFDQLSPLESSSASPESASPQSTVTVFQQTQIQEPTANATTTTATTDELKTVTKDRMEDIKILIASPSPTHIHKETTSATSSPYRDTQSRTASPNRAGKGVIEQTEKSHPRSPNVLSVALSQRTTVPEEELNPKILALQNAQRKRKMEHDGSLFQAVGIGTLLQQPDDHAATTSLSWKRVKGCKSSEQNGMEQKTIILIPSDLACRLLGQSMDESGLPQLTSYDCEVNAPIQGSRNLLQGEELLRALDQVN
Sequence of Heat shock factor protein 1 (Homo sapiens) (Q00613 whole entry, looked up, the tested form may be a part): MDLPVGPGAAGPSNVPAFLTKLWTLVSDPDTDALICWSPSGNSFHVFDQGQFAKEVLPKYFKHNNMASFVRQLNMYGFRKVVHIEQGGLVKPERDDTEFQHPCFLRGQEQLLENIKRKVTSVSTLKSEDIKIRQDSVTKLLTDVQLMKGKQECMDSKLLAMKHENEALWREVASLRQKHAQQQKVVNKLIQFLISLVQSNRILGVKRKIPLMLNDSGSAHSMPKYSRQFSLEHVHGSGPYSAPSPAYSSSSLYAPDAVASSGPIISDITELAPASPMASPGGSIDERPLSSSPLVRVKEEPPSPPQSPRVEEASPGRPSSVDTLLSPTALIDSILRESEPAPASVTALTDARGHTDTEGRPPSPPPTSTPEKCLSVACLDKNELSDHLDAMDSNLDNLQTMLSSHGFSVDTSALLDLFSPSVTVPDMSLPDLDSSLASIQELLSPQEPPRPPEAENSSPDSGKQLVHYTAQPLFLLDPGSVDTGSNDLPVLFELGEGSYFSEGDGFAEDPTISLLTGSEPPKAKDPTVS
Sequence of Bile acid receptor (Homo sapiens) (Q96RI1 whole entry, looked up): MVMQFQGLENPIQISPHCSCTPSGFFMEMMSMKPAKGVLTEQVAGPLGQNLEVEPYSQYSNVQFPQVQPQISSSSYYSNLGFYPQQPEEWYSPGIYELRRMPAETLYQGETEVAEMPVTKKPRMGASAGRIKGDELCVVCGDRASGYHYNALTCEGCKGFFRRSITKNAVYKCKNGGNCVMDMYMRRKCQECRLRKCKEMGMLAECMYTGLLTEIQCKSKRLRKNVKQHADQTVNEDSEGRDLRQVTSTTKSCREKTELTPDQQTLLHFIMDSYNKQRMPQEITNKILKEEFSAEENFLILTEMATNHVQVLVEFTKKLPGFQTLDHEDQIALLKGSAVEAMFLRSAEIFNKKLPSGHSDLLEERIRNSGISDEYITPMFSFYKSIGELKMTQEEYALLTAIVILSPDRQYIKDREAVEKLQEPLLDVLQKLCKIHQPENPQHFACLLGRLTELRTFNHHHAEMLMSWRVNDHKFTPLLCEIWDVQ

SMILES	outcome [1]	outcome [2]	outcome [3]	outcome [4]	outcome [5]	outcome [6]	outcome [7]	outcome [8]	outcome [9]	outcome [10]	AC50 [1]	AC50 [3]	AC50 [9]	AC50 [2]	AC50 [4]	AC50 [8]
C[Si](O[Si](C)(C)C)O[Si](C)(C)C	inactive	inactive	inactive	inactive	inactive	inactive	inactive	inactive	inactive							
C=CC(C)(C)O	inactive	inactive	inactive	inactive	inactive	inactive	inactive	inactive	inactive	inactive						
C=CCOC(=O)CCC1CCCCC1	inactive	inactive	inactive	inactive	inactive	inactive	inactive									
N#Cc1ccc(CC(=NNC(=O)Nc2ccc(OC(F)(F)F)cc2)c2cccc(C(F)(F)F)c2)cc1	inactive	inactive	inactive	inactive	inactive	inactive	inactive	inactive	inactive	inactive						
COc1c(Cl)c(Cl)c(Cl)c(Cl)c1Cl	inactive	inactive	inactive	inactive	inactive	inactive	inactive	inactive		inactive						
CCC(O)CO (stereo not given)	inactive	inactive	inactive	inactive	inactive	inactive	inactive		inactive	inactive						
NCCCN1CCOCC1	inactive	inactive	inactive	inactive	inactive	inactive	inactive	inactive	inactive							
CCCC(=O)c1cc(O)c(O)cc1O	inactive	inactive	inactive	inactive	inactive	inactive	inactive	inactive	inactive	inactive						
C=C(C)C(=O)OCCOC(=O)CC(C)=O	inactive	inactive	inactive	inactive	inactive	inactive	inactive	inactive	inactive							
Cc1ncc([N+](=O)[O-])n1C	inactive	inactive	inactive	inactive	inactive	inactive	inactive	inactive	inactive							
CC(C)(C#N)c1cc(Cn2cncn2)cc(C(C)(C)C#N)c1	inactive	inactive	inactive	inactive	inactive	inactive	inactive	inactive	inactive	inactive						
CC(=O)OCCC(C)CC(C)(C)C (stereo not given)	inactive	inactive	inactive	inactive	inactive	inactive	inactive	inactive		inactive						
Cc1cccc(C)c1C	inactive	inactive	inactive	inactive	inactive	inactive	inactive	inactive		inactive						
COc1cc(C(C)(C)C)c(O)c(C(C)(C)C)c1		inactive	inactive	inactive	inactive	inactive	inactive		inactive		69.8 µM (active)					
OCCN1CCNCC1	inactive	inactive	inactive	inactive	inactive		inactive	inactive		inactive						
COc1cc2ncnc(Nc3cccc(Cl)c3)c2cc1OC	inactive	inactive		inactive			inactive	inactive				5.56 µM (active)	20.1 µM (active)			
O=C(O)C[C@H](O)C[C@H](O)/C=C/c1c(C2CC2)nc2ccccc2c1-c1ccc(F)cc1	inactive	inactive	inactive	inactive		inactive	inactive	inactive	inactive	inactive						
O=S(=O)(O)c1ccc(O)c2ncccc12	inactive	inactive	inactive		inactive	inactive	inactive	inactive	inactive	inactive						
O=C1c2ccccc2C(=O)N1SC1CCCCC1			inactive			inactive	inactive		inactive	inactive	142 µM (active)			169 µM (active)	189 µM (active)	37.9 µM (active)
Cc1ccc2sc3cccc(C)c3c2c1	inactive	inactive	inactive	inactive	inactive		inactive	inactive	inactive	inactive						
N#Cc1ccccc1	inactive	inactive	inactive		inactive	inactive	inactive	inactive	inactive							
CSc1nnc(C(C)(C)C)c(=O)[nH]1	inactive	inactive	inactive	inactive	inactive	inactive	inactive		inactive	inactive						
CC(C#N)(CCC(=O)O)N=NC(C)(C#N)CCC(=O)O (stereo not given)	inactive	inactive	inactive		inactive	inactive	inactive	inactive	inactive							
CCCC(=O)C(C)=O	inactive	inactive	inactive	inactive	inactive		inactive	inactive	inactive	inactive						
CCCCCCCCCCCCCC(=O)O	inactive	inactive	inactive	inactive	inactive	inactive	inactive		inactive	inactive						
CCCCCCCCCCCCSC	inactive	inactive	inactive	inactive		inactive	inactive	inactive	inactive	inactive						
